Our source for the outcome and AC50 values is PubChem BioAssay (EPA / NIEHS).

Where “and” joins values, the source holds several entries; their conditions need not be identical. Equal entries are not always repeated. Records with an inconclusive call do not appear. Calls of active or inactive are those of the source. How the source made its calls, unless noted: active means hit-call score of the fitted dose curve at least 0.9, where 1 is the maximum; inactive means score below 0.9.

Read-out in assay [1]: NAD(P)H dehydrogenase [quinone] 1 (NQO1), NQO1 (gene 1728)
Nature of the assay: LTEA_HepaRG_NQO1: Life Technologies and Expression Analysis (LTEA) Assay for NAD(P)H dehydrogenase [quinone] 1 (NQO1) using HepaRG (AID 2283526). To be noted: mRNA level, 48 h; actives raise or lower the signal. In outline:
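In this assay, gene expression is read by qRT-PCR after 48 h exposure of HepaRG cells to eight concentrations (max 100 uM, half-log) in 0.5% DMSO. Each chemical runs in duplicate, and activity is scored relative to vehicle.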

Read-out in assay [2]: Nuclear factor erythroid 2-related factor 2 (Homo sapiens) (UniProt Q16236)
The assay can be described thus: LTEA_HepaRG_NFE2L2: Life Technologies and Expression Analysis (LTEA) Assay for Nuclear factor erythroid 2-related factor 2 (NFE2L2) Transcription Factor using HepaRG (AID 2283527). As to conditions: mRNA level, 48 h; actives raise or lower the signal. In short, it runs like this: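 HepaRG, 48 h dosing, 8-pt half-log series from 100 uM in 0.5% DMSO, duplicates. Read-out: NFE2L2 mRNA by qRT-PCR (ACTB/GAPDH/POLR2A normalization). Bidirectional curve fit vs DMSO baseline.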

Read-out in assay [3]: succinate dehydrogenase complex iron sulfur subunit B (SDHB), SDHB (gene 6390)
The assay can be described thus: LTEA_HepaRG_SDHB: Life Technologies and Expression Analysis (LTEA) Assay for succinate dehydrogenase complex iron sulfur subunit B (SDHB) using HepaRG (AID 2283528). As to conditions: mRNA level, 48 h; actives raise or lower the signal. In short, it runs like this: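 SDHB transcript level read by TaqMan qRT-PCR, housekeeping-normalised (ACTB, GAPDH, POLR2A), after 48 h chemical treatment of plated HepaRG cells; eight concentrations top 100 uM, half-log steps, 0.5% DMSO, duplicates; fitted both directions against DMSO.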

Read-out in assay [4]: Signal transducer and activator of transcription 3 (Homo sapiens) (UniProt P40763)
The assay can be described thus: LTEA_HepaRG_STAT3: Life Technologies and Expression Analysis (LTEA) Assay for Signal transducer and activator of transcription (STAT3) using HepaRG (AID 2283529). As to conditions: mRNA level, 48 h; actives raise or lower the signal. In short, it runs like this:
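HepaRG, 48 h exposure, 8-pt half-log series (top 100 uM), 0.5% DMSO vehicle, duplicates. Readout: STAT3 transcript by Fluidigm qRT-PCR, housekeeping-normalized; bidirectional fit vs DMSO baseline.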

Read-out in assay [5]: sulfotransferase 2A1 (SULT2A1), SULT2A1 (gene 6822)
The assay can be described thus: LTEA_HepaRG_SULT2A1: Life Technologies and Expression Analysis (LTEA) Assay for sulfotransferase 2A1 (SULT2A1) using HepaRG (AID 2283531). To be noted: mRNA level, 48 h; actives raise or lower the signal. In outline:
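Transcript levels of SULT2A1, quantified by qRT-PCR and normalized to three housekeeping genes, serve as the readout. Human HepaRG cultures receive test chemicals for 48 h at up to 100 uM in half-log steps, with 0.5% DMSO vehicle.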

Read-out in assay [6]: Transforming Growth Factor (TGFA), TGFA (gene 7039)
Nature of the assay: LTEA_HepaRG_TGFA: Life Technologies and Expression Analysis (LTEA) Assay for Transforming Growth Factor (TGFA) using HepaRG (AID 2283532). As to conditions: mRNA level, 48 h; actives raise or lower the signal. In short, it runs like this: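 qRT-PCR read-out of TGFA transcript, normalized to three housekeeping genes, fitted bidirectionally against 0.5% DMSO baseline. Human HepaRG cultures received chemicals for 48 h at eight half-log concentrations, top 100 uM.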

Read-out in assay [7]: Transforming Growth Factor (TGFB1), TGFB1 (gene 7040)
Nature of the assay: LTEA_HepaRG_TGFB1: Life Technologies and Expression Analysis (LTEA) Assay for Transforming Growth Factor (TGFB1) Transporter using HepaRG (AID 2283533). To be noted: mRNA level, 48 h; actives raise or lower the signal. In outline: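 HepaRG, 48 h post-plating, switched to serum-free induction medium; chemicals 100 uM top, half-log, 8 pts, 0.5% DMSO, dup; 48 h exposure; RNA → Fluidigm TaqMan qRT-PCR; norm ACTB/GAPDH/POLR2A; bidirectional fit vs DMSO.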

Read-out in another assay: TIMP1, TIMP1 (gene 7076)
The assay can be described thus: LTEA_HepaRG_TIMP1: Life Technologies and Expression Analysis (LTEA) Assay for TIMP1 using HepaRG (AID 2283534). To be noted: mRNA level, 48 h; actives raise or lower the signal. In outline: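 Readout is TIMP1 mRNA level measured by qRT-PCR and normalized to three housekeeping genes. Human HepaRG cells were treated for 48 h in duplicate at eight concentrations up to 100 uM (0.5% DMSO); gain or loss fitted against DMSO.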

Read-out in assay [8]: Tumor necrosis factor receptor 1 (TNFRSF1A), TNFRSF1A (gene 7132)
The assay can be described thus: LTEA_HepaRG_TNFRSF1A: Life Technologies and Expression Analysis (LTEA) Assay for Tumor necrosis factor receptor 1 (TNFRSF1A) using HepaRG (AID 2283535). To be noted: mRNA level, 48 h; actives raise or lower the signal. In short, it runs like this: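 Read-out is TNFRSF1A transcript level by TaqMan qRT-PCR, normalized to three housekeeping genes, scored as gain or loss of signal versus 0.5% DMSO. Human HepaRG cells received test chemicals for 48 h at up to 100 uM (half-log series).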

Read-out in assay [9]: Thyroid Hormone Responsive (THRSP), THRSP (gene 7069)
Nature of the assay: LTEA_HepaRG_THRSP: Life Technologies and Expression Analysis (LTEA) Assay for Thyroid Hormone Responsive (THRSP) using HepaRG (AID 2283536). As to conditions: mRNA level, 48 h; actives raise or lower the signal. In short, it runs like this:
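qRT-PCR read-out (Fluidigm TaqMan), housekeeping-normalized (ACTB/GAPDH/POLR2A). HepaRG, 48 h chemical exposure, 8-pt half-log series from 100 uM in 0.5% DMSO, duplicates. Bidirectional curve fit vs 0.5% DMSO baseline.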

Read-out in assay [10]: Cellular tumor antigen p53 (Homo sapiens) (UniProt P04637)
Nature of the assay: LTEA_HepaRG_TP53: Life Technologies and Expression Analysis (LTEA) Assay for Tumor Protein P53 (TP53) using HepaRG (AID 2283537). To be noted: mRNA level, 48 h; actives raise or lower the signal. In short, it runs like this:
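TP53 transcript measured by qRT-PCR, normalized to three housekeeping genes, after 48 h treatment of human HepaRG cultures with chemicals from 100 uM downward in half-log steps (0.5% DMSO vehicle, serum-free induction medium). Up- or down-regulation fitted against DMSO.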

Read-out in assay [11]: UDP glucuronosyltransferase (UGT1A1), UGT1A1 (gene 54658)
The assay can be described thus: LTEA_HepaRG_UGT1A1: Life Technologies and Expression Analysis (LTEA) Assay for UDP glucuronosyltransferase (UGT1A1) using HepaRG (AID 2283538). To be noted: mRNA level, 48 h; actives raise or lower the signal. In outline: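 mRNA induction or loss of UGT1A1, by TaqMan qRT-PCR, in duplicate HepaRG wells after 48 h exposure to half-log dilutions topping at 100 uM; DMSO (0.5%) served as baseline.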

Read-out in assay [12]: UDP glucuronosyltransferase (UGT1A6), UGT1A6 (gene 54578)
Nature of the assay: LTEA_HepaRG_UGT1A6: Life Technologies and Expression Analysis (LTEA) Assay for UDP glucuronosyltransferase (UGT1A6) using HepaRG (AID 2283539). As to conditions: mRNA level, 48 h; actives raise or lower the signal. In short, it runs like this: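 HepaRG, 48 h post-plating switch to serum-free induction medium; chemical 48 h, 100 uM top, half-log x8, duplicate, 0.5% DMSO. Phenobarbital 1mM induction control. UGT1A6 mRNA by TaqMan qRT-PCR; gain/loss fit vs DMSO.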

Read-out in assay [13]: X-box binding protein 1 (XBP1), XBP1 (gene 7494)
Nature of the assay: LTEA_HepaRG_XBP1: Life Technologies and Expression Analysis (LTEA) Assay for X-box binding protein 1 (XBP1) using HepaRG (AID 2283540). As to conditions: mRNA level, 48 h; actives raise or lower the signal. In short, it runs like this:
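Transcript levels of XBP1, measured by qRT-PCR and normalised to three housekeeping genes, were fitted bidirectionally relative to 0.5% DMSO controls. Human HepaRG cells received eight-point half-log dilutions from 100 uM for 48 h.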

Assay [14] is described as follows: LTEA_HepaRG_LDH_cytotoxicity: Cytotoxicity Assessment in the Life Technologies and Expression Analysis (LTEA) Assay (AID 2283563; active means hit-call score of the fitted dose curve at least 0.9, where 1 is the maximum;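 on AC50: LDH activity released into spent culture medium as a marker of cell death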). In short, it runs like this:
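Cells were thawed and plated for 48 h. Medium was then replaced with serum-free induction medium. Chemicals (8 half-log points, maximum 100 uM, 0.5% DMSO) were added in duplicate for 48 h, after which spent medium was assayed for LDH.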

Assay [15] has as its target Cellular tumor antigen p53 (Homo sapiens) (UniProt P04637). The assay can be described thus: TOX21_p53_BLA_p2_ratio: Tox21 HCT-116 p53 Agonism Beta-lactamase Assay, Ratio, Phase 2 (AID 2283592; active means hit-call score of the fitted dose curve at least 0.9, where 1 is the maximum). In short, it runs like this: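 Plated HCT116 p53-bla cells (4000/well) received compound after 5 h, then 16 h at 37C/5% CO2. CCF4-AM added, 2 h RT. Ratio of 460 to 530 nm emission taken as the p53 reporter signal.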

The nature of assay [16]: TOX21_p53_BLA_p2_viability: Viability Assessment in the Tox21 HCT-116 p53 Agonism Beta-lactamase Assay, Phase 2 (AID 2283591; active means hit-call score of the fitted dose curve at least 0.9, where 1 is the maximum;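 further: compound exposure lasted 16 h at 37 °C; actives lower the ATP signal meaning cytotoxicity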). In short, it runs like this:
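HCT116 p53-bla cells, 4000/well, dosed after 5 h plating (217-fold dilution of DMSO stocks) and incubated 16 h at 37C. Viability taken as cellular ATP by CellTiter-Glo luminescence after 30 min RT; signal loss marks cytotoxicity.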

The nature of assay [17]: TOX21_p53_BLA_p3_viability: Viability Assessment in the Tox21 HCT-116 p53 Agonism Beta-lactamase Assay, Phase 3 (AID 2283593; active means hit-call score of the fitted dose curve at least 0.9, where 1 is the maximum;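 further: cells exposed to compound for 16 h before reading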). In outline: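 HCT116 cells, 4000/well, dosed 5 h after plating by pin transfer (217-fold dilution from DMSO stock) and incubated 16 h at 37C, 5% CO2. Viability read as ATP luminescence with CellTiter-Glo after 30 min at room temperature.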

Cellular tumor antigen p53 (Homo sapiens), sequence (P04637 whole entry, looked up): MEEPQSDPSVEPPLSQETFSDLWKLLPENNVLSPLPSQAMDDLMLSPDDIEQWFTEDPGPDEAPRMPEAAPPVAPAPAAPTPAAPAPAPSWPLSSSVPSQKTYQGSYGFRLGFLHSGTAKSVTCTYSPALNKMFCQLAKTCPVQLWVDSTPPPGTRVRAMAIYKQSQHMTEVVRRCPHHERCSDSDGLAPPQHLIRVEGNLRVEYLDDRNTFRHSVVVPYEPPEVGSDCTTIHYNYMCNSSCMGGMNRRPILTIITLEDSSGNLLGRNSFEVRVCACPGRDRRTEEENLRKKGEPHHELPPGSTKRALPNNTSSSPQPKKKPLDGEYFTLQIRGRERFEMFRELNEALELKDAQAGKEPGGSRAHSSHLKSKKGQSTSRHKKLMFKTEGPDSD
Nuclear factor erythroid 2-related factor 2 (Homo sapiens), sequence (Q16236 whole entry, looked up): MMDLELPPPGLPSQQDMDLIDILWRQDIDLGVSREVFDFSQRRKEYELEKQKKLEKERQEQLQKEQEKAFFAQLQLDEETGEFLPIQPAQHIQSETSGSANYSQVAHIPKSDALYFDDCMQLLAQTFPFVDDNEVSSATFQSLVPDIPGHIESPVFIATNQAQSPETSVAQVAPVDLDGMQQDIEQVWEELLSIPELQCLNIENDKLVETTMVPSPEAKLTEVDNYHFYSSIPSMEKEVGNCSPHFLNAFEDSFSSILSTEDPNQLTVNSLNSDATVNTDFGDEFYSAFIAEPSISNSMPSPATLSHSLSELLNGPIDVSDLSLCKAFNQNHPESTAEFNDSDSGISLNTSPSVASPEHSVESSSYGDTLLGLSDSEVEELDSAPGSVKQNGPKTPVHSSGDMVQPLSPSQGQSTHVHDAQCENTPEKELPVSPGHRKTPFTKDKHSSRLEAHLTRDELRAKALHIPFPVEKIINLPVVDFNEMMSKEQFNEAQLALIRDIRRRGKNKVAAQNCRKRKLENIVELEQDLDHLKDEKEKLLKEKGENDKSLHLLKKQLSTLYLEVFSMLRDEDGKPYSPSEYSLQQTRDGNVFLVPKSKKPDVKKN
Signal transducer and activator of transcription 3 (Homo sapiens), sequence (P40763 whole entry, looked up): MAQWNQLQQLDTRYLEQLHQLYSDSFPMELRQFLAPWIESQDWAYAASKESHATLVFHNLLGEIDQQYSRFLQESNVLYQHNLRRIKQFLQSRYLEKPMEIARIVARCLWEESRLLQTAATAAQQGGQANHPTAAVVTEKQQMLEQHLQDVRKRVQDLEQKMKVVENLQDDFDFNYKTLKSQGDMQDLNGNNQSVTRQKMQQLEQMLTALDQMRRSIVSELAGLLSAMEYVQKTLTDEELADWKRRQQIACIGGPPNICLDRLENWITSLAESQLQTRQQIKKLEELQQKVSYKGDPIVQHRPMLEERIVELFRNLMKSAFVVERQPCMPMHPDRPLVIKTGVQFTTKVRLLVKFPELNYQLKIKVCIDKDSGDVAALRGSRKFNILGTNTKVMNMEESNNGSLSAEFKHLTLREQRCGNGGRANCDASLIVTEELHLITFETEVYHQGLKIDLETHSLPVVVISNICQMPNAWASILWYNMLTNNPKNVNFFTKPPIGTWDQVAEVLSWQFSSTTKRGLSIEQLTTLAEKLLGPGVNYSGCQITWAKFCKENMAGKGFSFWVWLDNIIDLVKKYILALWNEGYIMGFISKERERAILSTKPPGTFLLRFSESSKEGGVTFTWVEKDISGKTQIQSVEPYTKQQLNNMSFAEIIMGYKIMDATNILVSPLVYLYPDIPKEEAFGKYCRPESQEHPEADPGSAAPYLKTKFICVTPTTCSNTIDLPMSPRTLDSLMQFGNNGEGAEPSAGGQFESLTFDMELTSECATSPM

In general, AC50 refers to the concentration at which the activity in the assay is half-maximal. For the compound `CC(Oc1cccc(Cl)c1)C(=O)O` (stereo unspecified), the result in assay [1], in assay [2], in assay [3], in assay [4], in [5] and in [6] was inactive. Moreover, the outcome in assay [7] was “inactive”; with TIMP1, TIMP1 (gene 7076), “inactive”; in [8], “inactive”; in [9], “inactive”; in assay [10] it was “inactive”; in [12], “inactive”. Also, the outcome in assay [13], in assay [14] and in assay [15] was inactive. In addition, the AC50 in assay [11] is 10.1 µM (active).
With `FC(F)C(F)(F)OCC(Cn1cncn1)c1ccc(Cl)cc1Cl` (stereo unspecified), the outcome is “inactive” in assay [1]; “inactive” in [3]; “inactive” with TIMP1, TIMP1 (gene 7076); “inactive” in [16]; “inactive” in [15]; “inactive” in [17]. Besides, the AC50 is 73.7 µM (active) in [2]; 53.8 µM (active) in [5]; 62.2 µM (active) in [6]; 28.8 µM (active) in assay [7]; 49.8 µM (active) in assay [8]; 3.87 µM (active) in assay [9]. Further, the AC50 in assay [10] was 31.5 µM (active); in [11] it was 38.1 µM (active); in assay [12], 76.8 µM (active); in assay [13] it was 86.9 µM (active); in assay [14], 75.2 µM (active).
For `N#CSCSC#N`, the result in [1], in [2], in [3], in assay [4], in [5] and in assay [6] was inactive. Besides, the outcome was “inactive” in assay [7]; “inactive” in the assay with TIMP1, TIMP1 (gene 7076); “inactive” in assay [8]; “inactive” in assay [10]; “inactive” in assay [11]; “inactive” in assay [12]. The outcome in assay [13] was inactive. Besides, the AC50 in assay [9] is 50 µM (active); in [14], 75.7 µM (active); in assay [16], 54.8 µM (active) and 70.4 µM (active); in [15], 19 µM (active) and 15.5 µM (active); in assay [17], 60.7 µM (active) and 78.2 µM (active).
